Records with an inconclusive call do not appear. Values without a mark were called inactive. Active and inactive are the calls of the source. The call rests on the fitted dose curve; in most records, active means well fitted activation curve with a large enough effect; inconclusive means small, poorly fitted or top-dose-only effect; inactive means flat fitted curve, though single readings scatter.
What follows are compounds tested against Nuclear receptor subfamily 1 group I member 2 (Homo sapiens) (UniProt O75469) (assay: Dual reporter qHTS for agonist of Pregnane X Receptor (hPXR) against the NCATS DSHEA and TCM libraries: Luminescence readout (AID 1920059; on activation: 0% is about no effect)). Settings: hPXR dual reporter cells, luciferase luminescence agonist; series mostly up to 40 µM; activation: at the top concentration.
Sequence of Nuclear receptor subfamily 1 group I member 2 (Homo sapiens) (O75469 whole entry, looked up): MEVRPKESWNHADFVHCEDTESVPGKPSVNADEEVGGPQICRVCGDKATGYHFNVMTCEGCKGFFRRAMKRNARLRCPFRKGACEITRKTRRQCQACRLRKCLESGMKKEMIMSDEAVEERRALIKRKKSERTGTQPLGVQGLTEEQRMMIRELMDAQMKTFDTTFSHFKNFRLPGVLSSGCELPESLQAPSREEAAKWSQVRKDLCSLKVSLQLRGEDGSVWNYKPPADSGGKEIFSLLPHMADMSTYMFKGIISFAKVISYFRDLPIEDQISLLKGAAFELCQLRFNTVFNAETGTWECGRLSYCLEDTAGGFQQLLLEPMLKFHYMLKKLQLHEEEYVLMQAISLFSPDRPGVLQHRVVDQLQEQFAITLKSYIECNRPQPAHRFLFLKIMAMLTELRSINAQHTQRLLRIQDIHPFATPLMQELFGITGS
From the text: Assay Development and Screening Technology Laboratory (ADST)
National Center for Advancing Translational Sciences (NCATS), Rockville, MD
National Institute of Health (NIH), Bethesda, Maryland
Dietary Supplements and Natural Products have minor oversight of their safety and efficacy. We assembled a collection of Dietary Supplements and Natural Products (DSNP) as well as Traditional Chinese Medicinal (TCM) Plant extracts, which were screened against an in vitro panel of assays, including a liver cytochrome p450 enzyme panel, CAR/PXR signaling pathways, and P-gp transporter assays, to assess their activity. This pipeline facilitated the interrogation of Natural Product-Drug Interaction (NaPDI) through prominent metabolizing pathways. In addition, we compared the activity profiles of the DSNP/TCM substances with those of an approved drug collection. Many of the approved drugs have well-annotated mechanisms of action (MOA) while the MOAs for most of the DSNP and TCM samples remain unknown. Based on the premise that compounds with similar activity profiles tend to share similar targets or MOA, we clustered the library activity profiles to identify overlap with the NCATS Pharmaceutical Collection to predict the MOAs of the DSNP/TCM substances. Overall, we highlight four significant bioactivity profiles (measured by p-values) as examples of this prediction. To assess broad cytotoxicity, we employed screening against a HepG2 cell line. In addition, transporter-mediated drug interactions are utilized in the characterization of DDIs using a P-glycoprotein (P-gp) assays. To profile potential P-gp activity, a differential cell viability was measured against two cell lines: a parental KB-3-1 human cervical adenocarcinoma cell line and the drug-resistant subline KB-8-5-11 that overexpresses P-gp.
To this end, we profiled both collections for potential CAR and/or PXR activity, employing a previously published 1536-well qHTS assay.
[1] Lee TD, et al. A High-Throughput Screen of a Library of Therapeutics Identifies Cytotoxic Substrates of P-glycoprotein. Mol Pharmacol. Nov 2019;96(5):629-640. doi:10.1124/mol.119.115964
For PXR luciferase reporter gene assays, we used hPXR-LucHepG2cells provided by Dr. Taosheng Chen (Department of Chemical Biology and Therapeutics, St. Jude Children's Research Hospital). Cells were cultured in EMEM supplemented with 10% fetal bovine serum, 100U/mL penicillin and 100ug/mL streptomycin, and 500ug/mL of geneticin.
PROTOCOL TABLE (as described by Inglese J, Shamu CE and Guy RK. 2007)
SEQUENCE No. (e.g., 1, 2, 3, etc.); […] (e.g., Cells, Incubation, Reagent, etc.); VALUE; DESCRIPTION.
1; Cells; 5 uL; hPXR-LucHepG2; white solid-bottom Greiner plate.
2; Incubation; 5h; 37C, 95% humidity, 5% CO2
3; Compounds and control; 23 nL; Kalypsis pintool (Wako USA).
4; Reagent; 1uL; rifampicin (RIF) in the antagonist mode.
6; Reagent; 1 uL; CellTiter-Fluor detection reagent.
7; Incubation; 1 hr; 37C, 5% CO2.
8; Read; Fluorescence; ViewLux plate reader.
9; Reagent; 4 uL; ONE-Glo Luciferase detection reagent.
10; Incubation; 30 min; room temperature.
11; Read; Luminescence; ViewLux plate reader.
NOTES (numbers refer to Sequence numbers above)
1. Briefly, 5uL of hPXR-LucHepG2 cells in phenol red-free DMEM containing 5% charcoal-stripped FBS, 1 mM sodium pyruvate (Invitrogen), 2 mM L-glutamine (Invitrogen), and 100 U/mL penicillin and 100ug/mL streptomycin were dispensed using a BioRAPTR FRD at 4 x 10^5cells/mL (2000cells/well) in tissue culture-treated 1536-well white assay plates (GreinerBio-One).
2. Plates were incubated for 5h at 37C, 95% humidity, and 5% CO2 to allow for cell attachment.
3. Compounds (final concentration for most substances ranged from 15.6 nM to 45.9uM), positive control rifampicin (RIF; final concentration range of 2.8 nM to 92uM for the agonist mode), and cytotoxicity control tetraoctyl ammonium bromide (final concentration of 92uM) were transferred (23 nL) via pintool (Wako Automation).
4-5. […]
For CCCCCCCC/C=C/CCCCCCCCCC(=O)O, the “activation” value was -5.1%.
In the case of CCCCCC/C=C\CCCCCCCC(=O)O, the “activation” value is reported as -5.36%.
O=C(/C=C/c1ccc(O)c(O)c1)O[C@H]1[C@H](O)C[C@](O)(C(=O)O)C[C@H]1OC(=O)/C=C/c1ccc(O)c(O)c1 was tested, and the “activation” value was -3.55%.
For C=CC(=C)CCC=C(C)C, the “activation” value was -3.48%.
In the case of C[C@@H]1O[C@@H](OC[C@H]2OC(Oc3c(-c4ccc(O)c(O)c4)oc4cc(O)cc(O)c4c3=O)[C@H](O)[C@@H](O)[C@@H]2O)[C@H](O)[C@H](O)[C@H]1O (stereo not given in full), the “activation” value is reported as -8.26%.
In the case of C=C1C[C@@]23CC[C@H]4[C@](C)(CCC[C@]4(C)C(=O)O[C@@H]4O[C@H](CO)[C@@H](O)[C@H](O)[C@H]4O)[C@@H]2CC[C@]1(O[C@H]1O[C@@H](CO)[C@H](O)[C@@H](O)[C@@H]1O)C3, the “activation” value is reported as 4.68%.
CC(C)=CCC[C@](C)(O[C@@H]1O[C@H](CO)[C@@H](O)[C@H](O)[C@H]1O)[C@H]1CC[C@]2(C)[C@@H]1[C@H](O)C[C@@H]1[C@@]3(C)CC[C@H](O[C@@H]4O[C@H](CO)[C@@H](O)[C@H](O)[C@H]4O[C@@H]4O[C@H](CO)[C@@H](O)[C@H](O)[C@H]4O)C(C)(C)[C@@H]3CC[C@]12C was tested, and the “activation” value was 10.1%.
For CCCCCC(=O)O, the “activation” value was -9.67% [at 68.2 µM].
COc1ccc(C(=O)O)cc1 was tested, and the “activation” value was -11.4% [at 68.2 µM].
O=c1cc(-c2ccc(O)cc2)oc2cc(O[C@@H]3O[C@H](CO)[C@@H](O)[C@H](O)[C@H]3O[C@@H]3OC[C@](O)(CO)[C@H]3O)cc(O)c12 was tested, and the “activation” value was 2.04%.
C=C(C)C1CC=C(C)C(O)C1 (stereo not given) was tested, and the “activation” value was 2%.
O=C(/C=C/c1ccc(O)c2c1[C@H](C(=O)O)[C@@H](c1ccc(O)c(O)c1)O2)O[C@H](Cc1ccc(O)c(O)c1)C(=O)O was tested, and the “activation” value was -5.54%.
With O=c1c(O[C@@H]2O[C@H](CO)[C@H](O)[C@H](O)[C@H]2O)c(-c2ccc(O)c(O)c2)oc2cc(O)cc(O)c12 the “activation” value was 9.57%.
CC(C)=CCCC(C)(OC1OC(COC2OC(CO)C(O)C2O)C(O)C(O)C1O)C1CCC2(C)C1C(O)CC1C3(C)CCC(OC4OC(CO)C(O)C(O)C4OC4OC(CO)C(O)C(O)C4O)C(C)(C)C3CCC12C (stereo not given) was tested, and the “activation” value was -1.36%.
In the case of CC1=CCC(=C(C)C)CC1, the “activation” value is reported as 23.6% [at 68.2 µM].
With C=C1CC/C=C(/C)CC[C@@H]2[C@@H]1CC2(C)C the “activation” value was 20.3%.
COc1cc(-c2oc3cc(O)cc(O)c3c(=O)c2O)ccc1O was tested, and the “activation” value was 21.6%.
For CCCCCC/C=C/CCCCCCCCCC(=O)O, the “activation” value was 5.81%.
For O=C(OC[C@H]1O[C@@H](OC(=O)c2cc(O)c(O)c(O)c2)[C@H](OC(=O)c2cc(O)c(O)c(O)c2)[C@@H](OC(=O)c2cc(O)c(O)c(O)c2)[C@@H]1O)c1cc(O)c(O)c(O)c1, the “activation” value was 4.89% [at 22 µM].
CC(C)(O)[C@@H]1CC[C@](C)([C@@H]2[C@H](O)C[C@]3(C)C4C[C@@H](O[C@H]5O[C@@H](CO)[C@H](O)[C@@H](O)[C@@H]5O)C5C(C)(C)[C@H](O[C@H]6OC[C@H](O)[C@@H](O)[C@@H]6O)CC[C@]56CC46CC[C@@]23C)O1 (stereo not given in full) was tested, and the “activation” value was -5.76%.
In the case of CC(C)=CCC[C@](C)(O[C@@H]1O[C@H](CO)[C@@H](O)[C@H](O)[C@H]1O)[C@H]1CC[C@]2(C)[C@@H]1[C@H](O)C[C@@H]1[C@@]3(C)CC[C@H](O)C(C)(C)[C@@H]3[C@@H](O[C@@H]3O[C@H](CO)[C@@H](O)[C@H](O)[C@H]3O[C@@H]3O[C@@H](C)[C@H](O)[C@@H](O)[C@H]3O)C[C@]12C, the “activation” value is reported as -5.85%.
For C=C1C[C@]23CC[C@H]4[C@@](C)(CCC[C@@]4(C)C(=O)O)[C@@H]2CC[C@@]1(O[C@@H]1O[C@H](CO)[C@@H](O)[C@H](O)[C@H]1O[C@@H]1O[C@H](CO)[C@@H](O)[C@H](O)[C@H]1O)C3, the “activation” value was -7.11%.
For CC(C)=CCC[C@](C)(OC1OC(COC2OCC(O)C(O)C2O)C(O)C(O)C1O)[C@H]1CC[C@]2(C)[C@@H]1[C@H](O)C[C@@H]1[C@@]3(C)CC[C@H](OC4OC(CO)C(O)C(O)C4OC4OC(CO)C(O)C(O)C4O)C(C)(C)[C@@H]3CC[C@]12C (stereo not given in full), the “activation” value was 3.55%.
CC1(C)C2CCC1(C)C(O)C2 (stereo not given) was tested, and the “activation” value was -7.34%.
For O=C(O)[C@H]1O[C@@H](Oc2c(-c3ccc(O)c(O)c3)oc3cc(O)cc(O)c3c2=O)[C@H](O)[C@@H](O)[C@@H]1O, the “activation” value was 10.2%.
In the case of CC(=O)OC1CC2CCC1(C)C2(C)C (stereo not given), the “activation” value is reported as -5.87%.
In the case of CCCCC/C=C/C(=O)CCc1ccc(O)c(OC)c1, the Potency is reported as 31.6 µM (active).
With C=C1C[C@@]23CC[C@H]4[C@@](C)(CCC[C@@]4(C)C(=O)O[C@@H]4O[C@H](CO)[C@@H](O)[C@H](O)[C@H]4O)[C@@H]2CC[C@]1(O[C@@H]1O[C@H](CO)[C@@H](O)[C@H](O[C@@H]2O[C@H](CO)[C@@H](O)[C@H](O)[C@H]2O)[C@H]1O[C@@H]1O[C@@H](C)[C@H](O)[C@@H](O)[C@H]1O)C3 the “activation” value was -5.13%.
C=C1C[C@@]23CC[C@H]4[C@@](C)(CCC[C@@]4(C)C(=O)O[C@@H]4O[C@H](CO)[C@@H](O)[C@H](O)[C@H]4O[C@@H]4O[C@H](CO)[C@@H](O)[C@H](O)[C@H]4O)[C@@H]2CC[C@]1(O[C@@H]1O[C@H](CO)[C@@H](O)[C@H](O)[C@H]1O[C@@H]1O[C@H](CO)[C@@H](O)[C@H](O)[C@H]1O)C3 was tested, and the “activation” value was -2.57%.
In the case of CCCCCC(=O)CC, the “activation” value is reported as -9.8% [at 121 µM].
With CCCCCCCCCCCCCC(=O)OCC(O)CO (stereo not given) the “activation” value was -3.34% [at 68.2 µM].
With COc1ccc(-c2coc3cc(O[C@@H]4O[C@H](CO)[C@@H](O)[C@H](O)[C@H]4O)ccc3c2=O)cc1 the “activation” value was 30.8%.
In the case of Cc1ncc(COP(=O)(O)O)c(C)c1O, the “activation” value is reported as 14.4%.
CCCCCCCC/C=C\CCCCCCCCCCCCCC(=O)O was tested, and the “activation” value was 4.88%.
In the case of C=CCc1ccc(OC)c(OC)c1, the “activation” value is reported as -2.21%.
CCCCCCCCCCCCCCCCCCCCCC(=O)O was tested, and the “activation” value was 4.23%.
In the case of CCCCCCCCCCCCCC(=O)O, the “activation” value is reported as -9.21%.
With O=C(O[C@@H]1Cc2c(O)cc(O)cc2O[C@@H]1c1ccc(O)c(O)c1)c1cc(O)c(O)c(O)c1 the “activation” value was -7.61%.
With C=CC(C)(CCC=C(C)C)OC(C)=O (stereo not given) the “activation” value was -7.25% [at 68.2 µM].
For CC12CC3(O)OC(O1)C1(COC(=O)c4ccc(O)cc4)C3CC21OC1OC(CO)C(O)C(O)C1O (stereo not given), the “activation” value was 6.1%.

From PubChem BioAssay (NCATS)
Potency means the concentration at half of the fitted maximal effect.
